The values below come from PubChem BioAssay.

Where “and” joins values, the source holds several entries; their conditions need not be identical. Equal values may be shown once. Calls of active or inactive are those of the source. Rule as the data show it, unless noted: active = parasite load remaining mostly below about 12% (no sharp cut-off); inactive = mostly above about 10%.

Experiment [1] can be described thus: Wnt pathway potentiators raising nuclear beta-catenin – imaging, WNT3A-conditioned medium, mouse C2C12, NPC library, primary screen (AID 1117326; in the data active = nuclear beta-catenin stimulation mostly above about 4.2%, no sharp cut-off; inactive = mostly below about 10%). Particulars: stronger effect = higher value.
Experiment [2] is described as follows: stimulators of insulin release from INS-1E, primary screen, cell-based, 5 mM glucose, NPC library (AID 1117329;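 active = compound raises insulin release from rat beta cells at 5 mM glucose, no numeric limit stated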). The settings on record: rat INS-1E insulin secretion, at 10 µM, stronger effect = higher value.
A short description of experiment [3]: growth inhibition of GSK3B-pretreated HCT116 cells – cell-based, CellTiter-Glo, 0.2 to 20 µM (AID 1117336;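 active = compounds lowering colon cancer cell viability after pretreatment blocking the GSK3B kinase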). The settings on record: HCT116 viability after GSK3B inhibitor, at 20 µM, stronger effect = higher value. On the technique in general: In ATP-based viability assays light output follows the ATP content of the culture.
Experiment [4] is described as follows: inhibition of endothelial tube formation, primary screen, imaging, VEGF stimulated, CD31 staining, tube area, NPC library (AID 1117340;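 active = compound that reduces growth-factor-driven endothelial tube area in a mixed cell culture, no cutoff stated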). Particulars: VEGF-stimulated ADSC/ECFC co-culture, at 10 µM, stronger effect = higher value.
Experiment [5] is described as follows: GLP1 release stimulators, primary, NCI-H716, NPC library (AID 1117341;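 active = compound raises GLP1 secretion from the human gut endocrine cells, with no numeric limit stated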). Particulars: NCI-H716 cells, at 10 µM, stronger effect = higher value.
The nature of experiment [6]: HCT116 colon cancer cell growth inhibition, primary screen, CellTiter-Glo luminescence, NPC library (AID 1117342;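 active = compounds that lower survival of HCT116 colon cancer cells in the luminescence readout, no numeric limit stated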). The settings on record: at 20 µM (top of the series).
Experiment [7] is described as follows: reduced SW480 viability measured with CellTiter-Glo, NPC library, primary (AID 1117343;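 active = compounds that lower viability of the colon cancer cells in the luminescence readout, with no numeric limit stated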). Particulars: CellTiter-Glo luminescence; at 20 µM (top of the series).
Experiment [8] can be described thus: NPC library primary testing for decreased DLD-1 cell viability via CellTiter-Glo (AID 1117346;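 active = compounds that lower survival of DLD-1 colon cancer cells in the luminescence readout, no cutoff given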). The settings on record: DLD-1 viability, CellTiter-Glo luminescence; at 20 µM (top of the series).
The target in experiment [9] is 6-phosphogluconate dehydrogenase, decarboxylating (Homo sapiens) (UniProt P52209). Put plainly: inhibition of human phosphogluconate dehydrogenase – biochemical, recombinant enzyme, NADPH absorbance, primary screen (AID 1159550;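 active = at least 20% inhibition of 6-phosphogluconate dehydrogenase activity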). The settings on record: recombinant 6PGD, NADPH absorbance 341 nm; at 10 µM; stronger effect = higher value.
6-phosphogluconate dehydrogenase, decarboxylating (Homo sapiens), sequence (P52209 whole entry, looked up): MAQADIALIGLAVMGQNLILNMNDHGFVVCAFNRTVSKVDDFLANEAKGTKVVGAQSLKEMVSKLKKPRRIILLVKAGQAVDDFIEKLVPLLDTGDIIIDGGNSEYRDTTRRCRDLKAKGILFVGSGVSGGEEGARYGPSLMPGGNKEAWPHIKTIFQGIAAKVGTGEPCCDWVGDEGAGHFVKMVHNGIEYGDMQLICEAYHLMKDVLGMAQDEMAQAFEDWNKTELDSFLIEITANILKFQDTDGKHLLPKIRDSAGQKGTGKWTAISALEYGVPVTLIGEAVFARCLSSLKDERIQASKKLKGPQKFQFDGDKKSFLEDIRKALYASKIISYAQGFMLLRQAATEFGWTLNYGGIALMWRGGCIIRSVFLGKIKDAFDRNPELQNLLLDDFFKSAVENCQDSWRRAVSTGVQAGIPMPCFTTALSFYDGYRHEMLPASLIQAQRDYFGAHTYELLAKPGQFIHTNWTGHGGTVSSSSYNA
Experiment [10] concerns Aerobactin synthetase IucA (Klebsiella pneumoniae hvKP1). Put plainly: IucA enzyme inhibition, primary screen, biochemical, Spectrum library (AID 1346200; call rule not given here;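 also: 100% = wells without compound and 0% = wells lacking enzyme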). Particulars: malachite green pyrophosphate, A620, at 8 µM, stronger effect = lower value.
The target of experiment [11] is NAD(+) hydrolase SARM1 (Homo sapiens) (UniProt Q6SZW1). The experiment can be described thus: blocking NAD cleavage by SARM1 SAM-TIR – cell lysate, NAD-Glo luminescence (AID 1508614;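 active = compound whose remaining NAD level is above about 45 nM, limit read from the data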;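 also: higher remaining NAD means stronger inhibition of SARM1 NADase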). Particulars: SAM-TIR HEK293T lysate NADase, at 1 µM, stronger effect = higher value.
NAD(+) hydrolase SARM1 (Homo sapiens), sequence (Q6SZW1 whole entry, looked up, the tested form may be a part): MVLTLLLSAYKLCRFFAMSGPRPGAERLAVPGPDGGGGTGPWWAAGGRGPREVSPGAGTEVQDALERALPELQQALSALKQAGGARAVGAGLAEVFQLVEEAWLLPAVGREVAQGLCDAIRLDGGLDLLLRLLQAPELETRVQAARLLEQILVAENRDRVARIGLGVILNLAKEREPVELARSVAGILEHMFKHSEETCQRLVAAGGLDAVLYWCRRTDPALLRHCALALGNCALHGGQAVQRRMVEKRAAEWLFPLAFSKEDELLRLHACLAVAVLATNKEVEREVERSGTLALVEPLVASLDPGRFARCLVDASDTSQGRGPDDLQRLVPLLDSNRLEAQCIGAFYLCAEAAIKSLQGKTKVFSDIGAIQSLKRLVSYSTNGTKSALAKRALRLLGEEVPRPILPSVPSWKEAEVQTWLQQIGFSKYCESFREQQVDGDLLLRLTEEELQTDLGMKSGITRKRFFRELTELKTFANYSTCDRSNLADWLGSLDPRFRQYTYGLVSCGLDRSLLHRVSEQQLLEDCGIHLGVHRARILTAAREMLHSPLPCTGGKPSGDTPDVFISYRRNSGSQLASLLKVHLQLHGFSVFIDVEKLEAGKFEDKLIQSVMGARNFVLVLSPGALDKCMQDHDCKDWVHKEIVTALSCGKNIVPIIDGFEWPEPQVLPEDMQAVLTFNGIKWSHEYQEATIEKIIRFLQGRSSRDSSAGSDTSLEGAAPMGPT
Experiment [12] addresses Mitogen-activated protein kinase 7 (Homo sapiens) (UniProt Q13164). The experiment can be described thus: Gal4-ERK5 driven luciferase induction – cell-based, HTS, primary screen (AID 1508626;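 active = luciferase signal above three times the same-plate solvent-only control wells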;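 also: luciferase driven by Gal4-ERK5 fusion binding five Gal4 sites before minimal TATA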). Particulars: HeLa Gal4-ERK5 transactivation, 18 h, at 5 µM, stronger effect = higher value.
Experiment [13] in a line: P. berghei load reduction in hepatocytes – cell-based, HepG2, luciferase luminescence, HepG2 viability, primary screen (AID 624349).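 Also: 100% = mean of DMSO negative control wells on the same plate.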 Particulars: P. berghei liver stage in HepG2, luciferase luminescence, concentration not given here; parasite load remaining: stronger effect = lower value; viability: measured here: HepG2 viability without parasites.
Experiment [14] in a line: viability loss with induced miR-34 in A549 – imaging, A549 dox-inducible miR-34, nuclei and caspase counts, primary screen (AID 1347080;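 active = compounds whose cell count with miR-34 switched on is under 0.7 times the count with it off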). Particulars: A549 miR-34 inducible, Hoechst nuclei count, 48 h.
Experiment [15] is described as follows: MELAS cybrid and Rieske KO viability enhancers – cell-based, MELAS cybrids, Rieske KO mouse fibroblasts, CellTiter-Glo, primary screen (AID 1508586;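 active = mean z-score across replicates of 1.96 or higher in either the MELAS or the Rieske mutant cell line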;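 also: z relative to plate mean and SD of compound and empty wells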). Particulars: low glucose.
Experiment [16] in a line: galactose survival enhancers in mitochondrial complex I cybrids – cell-based, galactose medium, ATP luminescence, primary screen (AID 1645843;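 active = z-score of at least 1.8 in each of two replicates, scored against plate mean and spread of sample wells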;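 also: positive z means more ATP and so rescue of galactose-driven cybrid death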). The settings on record: complex I mutant cybrid cells, 72 h, stronger effect = higher value.
A short description of experiment [17]: yeast 75Q aggregation reduction – 75Q-TubU reporter (AID 1593). Particulars: Yeast 75Q polyglutamine aggregation reporter.
The nature of experiment [18]: blockers of cytochrome c efflux from mitochondria – biochemical, purified mitochondria (AID 1603).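 Also: mouse liver mitochondria challenged with calcium chloride; signal normalized to the plate average as 100%.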 Particulars: stronger effect = lower value.
Experiment [19] in a line: polyglutamine aggregate formation blockers (AID 1604). The settings on record: polyglutamine-induced protein aggregation inhibition assay; stronger effect = higher value; tested at 2.5 µM.
Experiment [20] in a line: EMT-state selective cytotoxicity in co-culture – imaging, PC-3E GFP, TEM4-18 mCherry, primary screen (AID 1345086;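 active = compounds killing one labelled cell type while sparing the other, by normalised counts and ratio limits, not self-fluorescent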;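 as to all read-outs here: cells exposed to compound for 72 h before imaging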;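 as to red/green cell ratio (normalised): normalised mesenchymal count divided by normalised epithelial count so high means epithelial killing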). Particulars: PC-3E GFP / TEM4-18 mCherry co-culture, imaging cell counts, at 1 µM; for red/green cell ratio (normalised): actives lie on both sides.
Where [21] appears, read: measured here: relative caspase fold change +Dox/-Dox.
Setting [22] is: measured here: total cells with miR-34 induction, stronger effect = lower value.
The mark [23] stands for this setting: measured here: total cells without miR-34 induction.
Where [24] appears, read: MELAS cybrid survival, CellTiter-Glo 48 h, stronger effect = higher value.
[25] abbreviates: Rieske KO mouse fibroblast survival, CellTiter-Glo 72 h.
[26] abbreviates: measured here: epithelial PC-3E GFP cell survival.
The mark [27] stands for this setting: measured here: mesenchymal TEM4-18 mCherry cell survival.

Mitogen-activated protein kinase 7 (Homo sapiens), sequence (Q13164 whole entry, looked up, the tested form may be a part): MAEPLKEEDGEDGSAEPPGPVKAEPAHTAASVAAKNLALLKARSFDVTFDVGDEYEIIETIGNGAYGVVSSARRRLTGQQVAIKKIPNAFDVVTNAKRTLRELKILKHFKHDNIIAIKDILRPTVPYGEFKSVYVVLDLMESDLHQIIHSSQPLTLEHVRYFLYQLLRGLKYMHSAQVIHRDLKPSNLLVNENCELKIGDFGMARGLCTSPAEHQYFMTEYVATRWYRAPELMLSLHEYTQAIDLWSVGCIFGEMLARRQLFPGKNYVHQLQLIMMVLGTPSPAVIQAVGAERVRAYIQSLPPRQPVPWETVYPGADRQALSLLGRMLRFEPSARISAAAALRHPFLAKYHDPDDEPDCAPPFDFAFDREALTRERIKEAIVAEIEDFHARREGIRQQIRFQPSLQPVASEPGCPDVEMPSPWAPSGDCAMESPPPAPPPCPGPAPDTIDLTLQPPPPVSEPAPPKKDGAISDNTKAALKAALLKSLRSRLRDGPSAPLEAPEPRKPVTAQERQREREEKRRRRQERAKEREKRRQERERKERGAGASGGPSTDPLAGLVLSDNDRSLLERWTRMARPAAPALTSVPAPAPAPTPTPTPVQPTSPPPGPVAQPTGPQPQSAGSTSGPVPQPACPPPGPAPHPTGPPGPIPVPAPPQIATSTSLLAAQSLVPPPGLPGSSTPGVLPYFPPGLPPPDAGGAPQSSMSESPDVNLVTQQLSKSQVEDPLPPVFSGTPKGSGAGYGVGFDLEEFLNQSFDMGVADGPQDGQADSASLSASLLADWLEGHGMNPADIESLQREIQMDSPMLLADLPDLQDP

For `CCCCCCCCC(=O)NCc1ccc(O)c(OC)c1`, the nuclear beta-catenin stimulation is 2.1% (inactive) in [1] (at 10 µM) and 1.1% in experiment [1] (stimulation, at 2 µM). Also, the insulin secretion stimulation in [2] was -0.6% (inactive). The viability decrease in [3] was 4.5% (inactive). In experiment [4], the tube area decrease was 21.4% (inactive). The GLP1 secretion stimulation in experiment [5] is 4% (inactive). Besides, the inhibition of viability in experiment [6] is 1.8% (inactive). Further, the viability decrease (inhibition) in experiment [7] was 49.7% (inactive); in [8], 11.7% (inactive). Besides, the inhibition (in general, the relative decrease from the control value, in per cent) in [9] was -12.3% (inactive). Besides, the activity remaining in experiment [10] was 92.7% (inactive). In addition, the remaining NAD in [11] is 10 nM (inactive). The luciferase signal in experiment [12] is 52 AU (inactive).
As for `C[C@@H]1O[C@@H](O[C@H]2C[C@@H](O)[C@]3(CO)[C@H]4[C@H](O)C[C@]5(C)[C@@H](C6=CC(=O)OC6)CC[C@]5(O)[C@@H]4CC[C@]3(O)C2)[C@H](O)[C@H](O)[C@H]1O`, the parasite load remaining in [13] is -1.77% (inactive) and 5.6% (inactive) and -0.23% (inactive). Also, the viability (commonly a read-out of living cells in per cent, often relative to untreated cells) in experiment [13] was 38.8% and 25.7% and 34%. For the same molecule, the nuclear beta-catenin stimulation is 0% (inactive) in experiment [1] (at 10 µM) and -1.2% in [1] (stimulation, at 2 µM). Further, the insulin secretion stimulation in [2] is 5.8% (inactive). The viability decrease in experiment [3] was 84.8% (active). Further, in experiment [4], the tube area decrease is 112% (active). In addition, the GLP1 secretion stimulation in experiment [5] is 9.2% (inactive). In addition, the inhibition of viability in experiment [6] was 56.6% (active). Further, the viability decrease (inhibition) was 61% (active) in experiment [7] and 77.4% (active) in experiment [8]. The inhibition in experiment [9] was -10.9% (inactive). Moreover, the fold change is 0.999 (inactive) and 0.916 (inactive) and 0.73 (inactive) in experiment [14] (stronger effect = lower value); 0.275 and 1.45 and 1.97 in experiment [14] (setting [21]). For the same molecule, the cell count in experiment [14] (setting [22]) was 345 and 529 and 320; in [14] (setting [23]), 346 and 578 and 438. The z-score is 2.21 (active) in [15] (setting [24]); -0.329 in [15] (setting [25]); -1.23 (inactive) and -2.25 (inactive) in [16]. Also, in experiment [11], the remaining NAD was 10 nM (inactive). For the same molecule, the luciferase signal in experiment [12] is 16 AU (inactive).
On to `CC(=O)Nc1cc([As](=O)(O)O)ccc1O`, for which the score in experiment [17] worked out at 0.97. Also, in experiment [18], the cytochrome c release ratio was 1.06. Besides, the inhibition of aggregation in [19] turned out to be 43.7%. For the same molecule, in experiment [13], the parasite load remaining is 96.4% (inactive) and 52.6% (inactive). For the same molecule, the viability in experiment [13] is 66.8% and 91.1%. For the same molecule, the nuclear beta-catenin stimulation is 4.8% (inactive) in experiment [1] (at 10 µM) and 0.2% in experiment [1] (stimulation, at 2 µM). Further, the insulin secretion stimulation in [2] was -0.2% (inactive). In addition, the viability decrease in [3] is -42.6% (inactive). Besides, the tube area decrease in experiment [4] is -21.2% (inactive). The GLP1 secretion stimulation in experiment [5] is -0.8% (inactive). The inhibition of viability in experiment [6] was -7.73% (inactive). For the same molecule, the viability decrease (inhibition) in [7] is 16.9% (inactive); in [8] it was -3.7% (inactive). In addition, the inhibition in [9] is 17.7% (inactive). For the same molecule, the red/green cell ratio (normalised) in experiment [20] is 0.8 (inactive). The values for the normalised cell number in experiment [20] (setting [26]) and in experiment [20] (setting [27]) were 1.16 and 0.94, respectively. Further, the activity remaining in [10] was 107% (inactive). The fold change is 0.975 (inactive) in experiment [14] (stronger effect = lower value) and 2.55 in experiment [14] (setting [21]). Besides, the cell count in experiment [14] (setting [22]) is 12000; in experiment [14] (setting [23]), 12300. Besides, the remaining NAD in experiment [11] is 10 nM (inactive). Also, the luciferase signal in [12] is 52 AU (inactive).
`CC(C)(C)NCC(O)c1cc(Cl)c(N)c(Cl)c1` (configuration not stated) came in with a score in [17] of 1.52. The cytochrome c release ratio in [18] is 1.06. The molecule further yielded an inhibition of aggregation in experiment [19] of 29.4%. Also, the parasite load remaining in experiment [13] was 72.5% (inactive) and 86% (inactive) and 37.5% (inactive). In experiment [13], the viability was 109% and 74.6% and 102%. Moreover, the nuclear beta-catenin stimulation in experiment [1] (at 10 µM) is 0% (inactive); in [1] (stimulation, at 2 µM) it was 1.4%. For the same molecule, the insulin secretion stimulation in [2] was 3.8% (inactive). Further, the viability decrease in [3] is -1.4% (inactive). Besides, the tube area decrease in experiment [4] was 13.7% (inactive). Further, the GLP1 secretion stimulation in experiment [5] was 0.6% (inactive). Moreover, the inhibition of viability in [6] was 24.9% (inactive). The viability decrease (inhibition) in [7] is 15.4% (inactive); in [8] it was 10.4% (inactive). Also, in [9], the inhibition is -5.11% (inactive). Further, the red/green cell ratio (normalised) in experiment [20] was 1.04 (inactive). Also, the normalised cell number in [20] (setting [26]) worked out at 1.05; in experiment [20] (setting [27]) it was 1.09. In addition, in experiment [10], the activity remaining is 115% (inactive). In addition, the fold change in experiment [14] (stronger effect = lower value) is 0.844 (inactive) and 0.889 (inactive); in experiment [14] (setting [21]), 1.23 and 1.3. The cell count in experiment [14] (setting [22]) was 8390 and 9780; in experiment [14] (setting [23]), 9940 and 11000. The z-score is 0.503 (inactive) and 0.285 (inactive) in experiment [15] (setting [24]); 0.0878 and 0.551 in [15] (setting [25]); 0.41 (inactive) in experiment [16]. Also, in [11], the remaining NAD was 10 nM (inactive). Moreover, in [12], the luciferase signal is 44 AU (inactive).
